Laboratory results: article PMC6212790, “How bacterial xenogeneic silencer rok distinguishes foreign from self DNA in its resident genome”
The full ranking holds about 33,000 sequences; the median of “e-score” is about -0.037, and the highest 2% start at about 0.34. This is one part of a sample in which the highest values are shown more often than they occur.

These sequences were tested against T1, GST-Rok (full length) (Bacillus subtilis subsp. subtilis str. …, UniProt O34857 1-191) (assay: protein binding microarray; Rok is a gene silencer of Bacillus subtilis; high values mean tight binding). Conditions: protein: recombinant; tags: GST (pTH5325, pDEST15-Magic modified); dsDNA, one strand shown.
T1 sequence: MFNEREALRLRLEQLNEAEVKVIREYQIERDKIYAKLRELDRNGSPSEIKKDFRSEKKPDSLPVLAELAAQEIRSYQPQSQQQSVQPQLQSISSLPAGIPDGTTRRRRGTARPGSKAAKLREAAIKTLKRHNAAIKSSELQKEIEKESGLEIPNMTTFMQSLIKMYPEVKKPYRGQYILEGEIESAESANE
Outline: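 Every oligonucleotide joins a 25-mer constant primer to a 35-mer variable part drawn from a de Bruijn sequence of order 10, so each non-palindromic 8-mer appears at least 32 times and each palindromic 8-mer 16 times. The preference for every 8-mer is reported as a unitless, rank-based enrichment score (E-score). This score spans 0.5 for the most favored 8-mer to −0.5 for the most disfavored.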

Sequence	binding signal [E-score]
ATTCTACG	0.18
CCTAGTTA	0.209
AATCTAGT	0.377
ACTATTGC	0.401
GCTAGTCA	-0.0821
GAATAATA	0.271
AGTAAAAG	0.19
CCGCGGCG	-0.19
GAATTACC	0.216
AAATTATG	0.215
CAGCATTC	0.0234
AATGTACG	0.192
ATAATATC	0.274
ACATAGTA	0.306
ACTTGATG	-0.00809
ATATTTTA	0.412
AAATTCGT	0.226
GCATTTAA	0.115
ATTATATA	0.468
CGTAGCGA	0.0631
TCATATAA	0.192
CACTTATA	0.329
GCTCCATA	0.0969
ACTTAACC	0.121

Sequence	binding signal [E-score]
GGGTTGCA	-0.161
ATACATAC	0.372
AGGATGAT	-0.0933
CACTCAAC	-0.00301
GCTGAAAA	-0.146
ATATTCTA	0.424
CAGAAATA	0.303
CTTAGTAC	0.206
CTTTATAC	0.226
CATGTAGA	0.374
CTTTTATC	0.118
GATATGGA	0.139
CATTCTAG	0.259
ATCTAGCC	0.178
GGTAAAAC	0.192
CGATAGAG	-0.134
ATTTCTAG	0.333
ATCTCTAC	0.0894
ACCGTCGA	0.0177
ACTAAATG	0.277
AACGACTC	-0.0273
CGTAGCTA	0.365
CCGATTTC	-0.187
AGTTAAAA	0.197

Sequence	binding signal [E-score]
AAATACGA	0.118
GCTTTCTA	0.224
GGTAACTA	0.305
AGATTCAA	0.0974
GTAAAGAA	0.0756
ATAGTATG	0.359
ATCTAATC	0.351
CCTGAGCA	-0.194
AATATTCT	0.338
AGCGGTAG	0.34
GACAAATC	-0.0534
AGTGGAGG	-0.0535
AATCTATA	0.384
CAAATATA	0.345
ACTAGTAT	0.422
AAAAAGTT	0.0934
CTACAACC	0.119
ACCGAGCA	-0.0882
GTATACTA	0.378
ATAAGGAC	-0.2
GAATTCTA	0.357
TAGCGTAA	0.144
TAATAGTA	0.401
CATGTACA	0.317

Sequence	binding signal [E-score]
GATATCAA	0.208
TGCATTAA	0.25
CCTCTCTA	-0.198
CCTATCAC	0.0828
TATGGTCA	-0.0127
ATAGATAA	0.297
CTGCCCAC	-0.168
GCATATAC	0.268
ACCTACAG	0.0467
GGTATAGA	0.222
AGAATCTG	-0.0414
GATGTACA	0.282
AGTGGTAC	0.191
AAATGTAG	0.297
TCTTTCCA	-0.0837
AATAGCTG	0.206
CATAGGGA	-0.158
ATTACGAG	0.154
GATAAATA	0.313
AGACCGTC	-0.193
CTACTTTA	0.31
TCACAGAA	0.0426
CCACTATA	0.162
